Test results taken from the supplement of paper PMC7366291.
Counter-ions that a name gives are not always drawn. ± gives the standard deviation or the standard deviation of the averaged measurements.

Experiments:
Conditions in all cases: 25 µM; exposure: 24-48 hpf
[1] = tested on: Danio rerio Tg(wt1b:EGFP) embryo, pronephros; assay: glomerular separation, fold change vs DMSO control; higher = glomeruli further apart (abnormal)
Method in brief: (§1)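 Each feature value is a fold change relative to the mean of same-day DMSO-treated embryos. Embryos of the Tg(wt1b:EGFP) zebrafish line, dechorionated, received 25 μM compound in 0.5% DMSO from 24 to 48 hpf at 28.5°C, in HEPES-buffered E3 with 0.003% PTU. Distances and angles were computed by a Fiji macro from 16 manually set reference points on maximum projections of dorsal pronephros images, and values beyond 2 SD of the feature mean were removed.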

[2] = tested on: Danio rerio Tg(wt1b:EGFP) embryo, pronephros; assay: glomerular width (mean of left and right), fold change vs DMSO control; higher = wider glomerulus
Method in brief: as §1

[3] = tested on: Danio rerio Tg(wt1b:EGFP) embryo, pronephros; assay: fraction of imaged embryos annotated as normal kidney; higher = less nephrotoxic; extreme values may be limits of the assay
Method in brief: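 Zebrafish embryos carrying Tg(wt1b:EGFP) were dechorionated and exposed to 25 μM compound (0.5% DMSO) between 24 and 48 hpf at 28.5°C. Their pronephroi were imaged by widefield fluorescence, and each embryo was classed by hand from maximum projections. The measure is the fraction of embryos per treatment falling in the normal-kidney category.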

[4] = tested on: Danio rerio Tg(wt1b:EGFP) embryo, pronephros; assay: pronephric angle neck segment to proximal convoluted tubule (mean of left and right), fold change vs DMSO control; higher = larger pronephric angle
Method in brief: as §1

SMILES	glomerular separation [1]	glomerular width [2]	fraction of imaged embryos annotated as normal kidney [3]	pronephric angle neck segment [4]
CC(C)NC(=N)NC(=N)Nc1ccc(Cl)cc1 [Proguanil hydrochloride]	1.2 ± 0.52	0.978 ± 0.0098	0.917	1.02 ± 0.054
O=C(O)Cc1ccccc1Nc1c(Cl)cccc1Cl [Diclofenac sodium]	3.78 ± 1.9	0.492 ± 0.031	0	1.63 ± 0.018
Cc1noc(NS(=O)(=O)c2ccc(N)cc2)c1C [Sulfisoxazole]	0.975 ± 0.37	1.04 ± 0.058	0.75	0.97 ± 0.044
O=C(CCCN1CCN(c2ccccn2)CC1)c1ccc(F)cc1 [Azaperone]	1.11 ± 0.43	0.925 ± 0.039	0.833	1 ± 0.019
NC(Cc1cc(I)c(Oc2cc(I)c(O)c(I)c2)c(I)c1)C(=O)O (stereo not drawn) [Thyroxine (L)]	1.12 ± 0.3	1.07 ± 0.046	0.75	1.02 ± 0.029
Cc1c(F)c(N2CCNC(C)C2)cc2c1c(=O)c(C(=O)O)cn2C1CC1 (stereo not drawn) [Grepafloxacin]	0.897 ± 0.35	1.033 ± 0.0021	0.75	0.985 ± 0.013
CCN1CCC[C@H]1CNC(=O)c1c(O)c(Cl)cc(Cl)c1OC [Raclopride]	1.26 ± 0.47	0.903 ± 0.033	0.917	1.02 ± 0.12
COC(=O)C1=C(C)NC(C)=C(C(=O)OC(C)C)C1c1cccc2nonc12 (stereo not drawn) [Isradipine]	4.38 ± 1.4	0.666 ± 0.037	0	1.007 ± 0.0069
CC(=O)[C@H]1CC[C@H]2[C@@H]3C[C@H](C)C4=CC(=O)CC[C@]4(C)[C@H]3[C@@H](O)C[C@]12C [Medrysone]	1.02 ± 0.44	1.17 ± 0.072	0.417	0.957 ± 0.019
CCC1(c2ccccc2)C(=O)NCNC1=O [Primidone]	0.835 ± 0.33	1.0079 ± 0.00034	0.917	1.03 ± 0.025
CNNCc1ccc(C(=O)NC(C)C)cc1 [Procarbazine hydrochloride]	1.02 ± 0.24	0.973 ± 0.017	1	1.084 ± 0.0049
Cc1cc2c(s1)Nc1ccccc1N=C2N1CCN(C)CC1 [Olanzapine]	0.786 ± 0.41	0.925 ± 0.034	0.917	1.01 ± 0.041
CN1CCC(=C2c3ccccc3CC(=O)c3sccc32)CC1 [Ketotifen fumarate]	0.991 ± 0.29	1.06 ± 0.027	0.833	0.948 ± 0.013
CN1[C@@H]2CC[C@H]1C[C@@H](OC(c1ccccc1)c1ccccc1)C2 [Benztropine mesylate]	0.821 ± 0.18	1 ± 0.025	0.833	1.04 ± 0.011
N=C(N)c1ccc(OCCCCCOc2ccc(C(=N)N)cc2)cc1 [Pentamidine isethionate]	0.801 ± 0.21	0.99 ± 0.024	1	0.982 ± 0.02
Clc1ccc(C(Cn2ccnc2)OCc2ccsc2Cl)c(Cl)c1 (stereo not drawn) [Tioconazole]	1.29 ± 0.51	0.965 ± 0.013	0.417	1.21 ± 0.085
Cn1cnc2c1c(=O)[nH]c(=O)n2C [Theobromine]	0.91 ± 0.41	0.947 ± 0.022	0.667	1.0118 ± 0.00063
Cc1cc(-c2ccccc2)nnc1NCCN1CCOCC1 [Minaprine dihydrochloride]	1.13 ± 0.95	1.03 ± 0.03	0.75	0.9963 ± 0.0098
COc1ccc2c(c1)N(C[C@H](C)CN(C)C)c1ccccc1S2 [Methotrimeprazine maleat salt]	1.16 ± 0.65	0.993 ± 0.037	0.909	1.02 ± 0.016

SMILES	glomerular separation [1]	glomerular width [2]	fraction of imaged embryos annotated as normal kidney [3]	pronephric angle neck segment [4]
COc1cccc2c1C(=O)c1c(O)c3c(c(O)c1C2=O)C[C@@](O)(C(=O)CO)C[C@@H]3O[C@H]1C[C@H](N)[C@H](O)[C@H](C)O1 [Doxorubicin hydrochloride]	1.19 ± 0.75	0.959 ± 0.11	0.75	0.9779 ± 0.0016
CN1CCC(=C2c3ccccc3CCc3sccc32)CC1 [Pizotifen malate]	1.26 ± 0.48	0.84842 ± 0.00054	1	1.06 ± 0.0029
C[N+]1(C)CCC(=C(c2ccccc2)c2ccccc2)CC1 [Diphemanil methylsulfate]	1.35 ± 0.53	0.992 ± 0.041	0.75	1.02 ± 0.033
Oc1ccc(OCc2ccccc2)cc1 [Monobenzone]	2.85 ± 1.3	0.753 ± 0.068	0.25	1.21 ± 0.018
Cc1cc2c(cc1S(N)(=O)=O)S(=O)(=O)CCC2 [Meticrane]	0.987 ± 0.28	0.9447 ± 0.0016	0.917	1.01 ± 0.04
NC(=O)N1c2ccccc2CC(=O)c2ccccc21 [Oxcarbazepine]	0.94 ± 0.28	1 ± 0.035	0.833	0.9454 ± 0.0088
O=C(Nc1ccccc1)OCC(CN1CCCCC1)OC(=O)Nc1ccccc1 (stereo not drawn) [Diperodon hydrochloride]	1.1 ± 0.41	0.984 ± 0.04	0.818	1.04 ± 0.024
CCN(CC)CCOC(=O)C1(C2CCCCC2)CCCCC1 [Dicyclomine hydrochloride]	1.3 ± 0.41	1.12 ± 0.03	0.727	1.16 ± 0.077
O=C(CCCN1CCC(O)(c2ccc(Cl)cc2)CC1)c1ccc(F)cc1 [Haloperidol]	1.19 ± 0.53	0.918 ± 0.086	0.833	0.974 ± 0.046
CC(C(O)c1ccc(O)cc1)N1CCC(Cc2ccccc2)CC1 (stereo not drawn) [Ifenprodil tartrate]	0.712 ± 0.33	1.04 ± 0.024	1	0.942 ± 0.089
C[C@H]1c2cccc(O)c2C(=O)C2=C(O)[C@]3(O)C(=O)C(C(N)=O)=C(O)[C@@H](N(C)C)[C@@H]3[C@@H](O)[C@@H]21 [Doxycycline hydrochloride]	1.09 ± 0.26	1.02 ± 0.055	0.833	1.034 ± 0.01
CCN(CC)CCNC(=O)c1ccc(N)cc1 [Procainamide hydrochloride]	0.95 ± 0.48	1.11 ± 0.027	0.455	1.1 ± 0.22
CC(C)[C@H]1CC[C@H](C(=O)N[C@H](Cc2ccccc2)C(=O)O)CC1 [Nateglinide]	0.985 ± 0.37	1.04 ± 0.024	1	1.08 ± 0.024
CCOC(=O)n1ccn(C)c1=S [Carbimazole]	1.35 ± 0.58	0.997 ± 0.029	0.667	1.052 ± 0.0026
O=C1Cc2cc(CCN3CCN(c4nsc5ccccc45)CC3)c(Cl)cc2N1 [Ziprasidone  Hydrochloride]	1.5 ± 0.53	1.03 ± 0.025	0.833	1.05 ± 0.04
Cc1cccc(C)c1NC(=O)C1CCCCN1C (stereo not drawn) [Mepivacaine hydrochloride]	0.751 ± 0.32	1.06 ± 0.058	0.917	0.991 ± 0.054
CCOC(=O)C1=C[C@]2(CC)CCCN3CCc4c(n1c1ccccc41)[C@@H]32 [Vinpocetine]	1.08 ± 0.2	1.037 ± 0.0011	0.909	1.05 ± 0.039
CN(C/C=C/C#CC(C)(C)C)Cc1cccc2ccccc12 [Terbinafine]	1.03 ± 0.34	1 ± 0.012	1	1.01 ± 0.025
N=C(N=C(N)N)N1CCOCC1 [Moroxidine hydrochloride]	1.26 ± 0.44	1.07 ± 0.049	0.75	0.903 ± 0.039

SMILES	glomerular separation [1]	glomerular width [2]	fraction of imaged embryos annotated as normal kidney [3]	pronephric angle neck segment [4]
CCn1nc(C(=O)O)c(=O)c2cc3c(cc21)OCO3 [Cinoxacin]	1.07 ± 0.43	0.979 ± 0.031	0.8	1.05 ± 0.1
CCc1cccc(CC)c1NC(=O)CN(CC(=O)O)CC(=O)O [Etifenin]	1.34 ± 0.55	1.052 ± 0.01	0.667	1.01 ± 0.015
Nc1ccn([C@@H]2O[C@H](CO)[C@@H](O)[C@@H]2O)c(=O)n1 [Cytarabine]	0.773 ± 0.16	1.06 ± 0.016	0.917	0.998 ± 0.015
CC(=O)Oc1ccccc1C(=O)Oc1ccccc1C(=O)O [Acetylsalicylsalicylic acid]	1.33 ± 0.59	0.971 ± 0.085	0.833	1.017 ± 0.0041
N[C@H]1CONC1=O [(S)-(-)-Cycloserine]	0.898 ± 0.5	0.892 ± 0.011	0.5	1.025 ± 0.0084
O=C(Cn1ccnc1[N+](=O)[O-])NCCO [Etanidazole]	0.807 ± 0.34	1.06 ± 0.014	0.917	0.9304 ± 0.004
Nc1ccc(S(N)(=O)=O)cc1 [Sulfanilamide]	0.646 ± 0.14	1 ± 0.063	0.833	0.996 ± 0.0089
CN1C(C(=O)Nc2ccccn2)=C(O)c2ccccc2S1(=O)=O [Piroxicam]	6.43 ± 2.4	0.525 ± 0.012	0	1.78 ± 0.095
CCOC(=O)NNc1nncc2ccccc12 [Todralazine hydrochloride]	0.937 ± 0.25	0.993 ± 0.06	0.917	0.963 ± 0.031
O=C(CCCCCCC(=O)Nc1ccccc1)NO [Vorinostat]	1.25 ± 0.51	0.947 ± 0.056	0.667	1 ± 0.053
Nc1nc2c(ncn2COCCO)c(=O)[nH]1 [Acyclovir]	1.05 ± 0.49	1.06 ± 0.041	0.583	0.888 ± 0.022
C/C(=C(\CCOP(=O)(O)O)SC(=O)c1ccccc1)N(C=O)Cc1cnc(C)nc1N [Benfotiamine]	1.54 ± 0.89	0.995 ± 0.021	0.75	0.949 ± 0.013
Cc1c(N)c(=O)n(-c2ccccc2)n1C [Ampyrone]	0.975 ± 0.3	1.01 ± 0.031	0.917	0.97 ± 0.0034
O=C(C1CCCCC1)N1CC(=O)N2CCc3ccccc3C2C1 (stereo not drawn) [Praziquantel]	1.18 ± 0.28	1 ± 0.052	0.545	1.02 ± 0.057
CC(C)Cn1cnc2c(N)nc3ccccc3c21 [Imiquimod]	0.76 ± 0.31	0.944 ± 0.089	1	0.978 ± 0.037
CC(C)NCC(O)c1ccc2ccccc2c1 (stereo not drawn) [Pronethalol hydrochloride]	0.915 ± 0.49	0.96 ± 0.036	0.833	1.03 ± 0.06
C[n+]1ccccc1/C=N/O [Pralidoxime chloride]	0.691 ± 0.38	0.9582 ± 0.0035	0.833	1.039 ± 0.01
CCN(CC)CCOCCOC(=O)C1(c2ccccc2)CCCC1 [Carbetapentane citrate]	0.953 ± 0.34	0.949 ± 0.062	0.75	1.06 ± 0.11
CCC(=O)OCC(=O)[C@@]1(OC(=O)CC)[C@@H](C)C[C@H]2[C@@H]3CCC4=CC(=O)C=C[C@]4(C)[C@@]3(Cl)[C@@H](O)C[C@@]21C [Beclomethasone dipropionate]	1.04 ± 0.69	1.16 ± 0.021	0.417	1.16 ± 0.091
